In PubChem BioAssay (NCI):
Several values for one entry are separate records, joined by “and”; a condition that tells them apart may be missing. Equal values may be shown once. The panel holds about 83,000 compounds, 20% with a hit somewhere; the sample as a whole holds those more often.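 Values shown are percent growth following 48 h exposure of cells in 96-well plates to a single concentration of compound; below 10 was considered active.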 Activity calls are given as the source filed them. Where a SMILES comes first, the peptide text is derived from it.

Test system: OVCAR-5 ovarian
Test: NCI-60 one-dose screen, 48 h (100 = growth as untreated, 0 = no growth, -100 = all killed)
Details: 10 µM unless noted
Description: Growth inhibition of the OVCAR-5 human tumor cell line is measured as a screen for anti-cancer activity. Cells are grown in 96 well plates and exposed to the test compound for 48 hours. Compounds are tested at a single concentration, which is 10^-5 M for most compounds. The reported endpoint is percent growth (GI% or GIPRCNT), where numbers from 0 - 100% represent growth inhibition, and numbers from -100% - 0 represent cell death. For example, a value of 40 represents 60% growth inhibition. A value of 0 means no net growth occurred over the course of the experiment. A value of -40 indicates 40% of cells at the beginning of the experiment died by the end of the experiment. A value of -100 means all cells are dead at the end of the experiment.
NCI-60 Human Tumor Cell Lines Screen was performed using the standard one-dose NCI protocol, which is described in more detail at https://dtp.cancer.gov/discovery_development/nci-60/default.htm.
Compounds with GIPRCNT values below 10 were considered active. Activity score was based on GIPRCNT using the following formula: […]
Score is 0 for GIPRCNT values of 100 or above, 50 for GIPRCNT values of 0, and 100 for GIPRCNT values of -100.

Row | Compound | growth
1 | CC1CCC(C(C)C)C(NNC(N)=O)C1 (stereo not given) | 131% (inactive)
2 | CCN(CCNS(C)(=O)=O)c1ccc(N)c(C)c1 | 115% (inactive) and 109% (inactive)
3 | CCCCCCCCCCCCCCCc1ccc(N)c(OC2OC(CO)C(O)C(O)C2O)c1 (stereo not given) | 65.8% (inactive)
4 | CC(C)C(C)(C)c1ccc(O)cc1 | 106% (inactive)
5 | CC1=C/C(O)CC(=O)Cc2nc(co2)C(=O)N2CCC=C2C(=O)OC(C(C)C)C(C)/C=C\C(=O)NC/C=C\1 (stereo not given) | 94.8% (inactive)
6 | Oc1ccc(Cc2ccccc2Cl)c(O)c1 | 97.3% (inactive)
7 | CC1CCC2(OC1)OC1CC3C4CC=C5CC(O)CCC5(C)C4CCC3(C)C1C2C (stereo not given) | 114% (inactive)
8 | Cl | 105% (inactive)
9 | Cc1cc(-c2cc(C)c(O)c(C)c2)cc(C)c1O | 95.6% (inactive)
10 | Cc1cc2ccccc2cn1 | 107% (inactive)
11 | CC1CCC2(C(=O)O)CCC3(C)C(=CCC4C5(C)CCC(O)C(C)(C)C5CCC43C)C2C1C (stereo not given) | -8.77% (active) and 87.9% (inactive)
12 | c1ccc(CNCCNCc2ccccc2)cc1 | 102% (inactive)
13 | Nc1ncnc2c1ncn2C1OC(COP(=O)(O)O)C(O)C1O (stereo not given) | 108% (inactive)
14 | OC1COC(OCc2ccccc2)C(O)C1O (stereo not given) | 99.1% (inactive)
15 | CC(=O)NCC(=O)c1ccc([N+](=O)[O-])cc1 | 103% (inactive)
16 | NN1CCOC(c2ccccc2)C1 (stereo not given) | 97.1% (inactive)
17 | Nc1cc(N)c(N)cc1N | -9.01% (active)
18 | O=C(O)/C=C\C(=O)Nc1cccc2ccccc12 | 100% (inactive) and 104% (inactive)
19 | COc1cc(C(O)C2C(=O)OCC2C2(c3ccc4c(c3)OCO4)SCCCS2)cc(OC)c1OC (stereo not given) | 97.2% (inactive)
20 | NC1CCC(C(=O)O)CC1 (stereo not given) | 93.9% (inactive) and 100% (inactive)

Row | Compound | growth
21 | NC(Cc1ccccc1)C(=O)NC(Cc1ccccc1)C(=O)O (stereo not drawn) (H-Phe-Phe-OH; configuration not given here) | 99% (inactive) and 95.1% (inactive)
22 | c1ccc(-c2nc3ccccc3s2)cc1 | 84.1% (inactive)
23 | CCCCCCCCCCNC(=O)CI | 95.8% (inactive)
24 | CC1(C)COC(=S)N1 | 93.4% (inactive)
25 | CN(C)CC1CCCCCC(CN(C)C)C1=O (stereo not given) | 146% (inactive)
26 | CC(=O)Nc1ccc(S(N)(=O)=O)cc1 | 106% (inactive) and 102% (inactive)
27 | OCC1OC(O)C(O)C(O)C1O (stereo not given) | 106% (inactive)
28 | Nc1nc(N)c2[nH]cnc2n1 | 90.3% (inactive)
29 | COc1ccc(N/C=C/C2=[N+](C)c3ccccc3C2(C)C)c(OC)c1 | 106% (inactive)
30 | O=C(CO)C(O)C(O)C(O)C(O)CO (stereo not given) | 105% (inactive) and 109% (inactive)
31 | Fc1ccc([I+]c2ccc(F)cc2)cc1 | 92.9% (inactive)
32 | O=[N+]([O-])c1cccc(SSc2cccc([N+](=O)[O-])c2)c1 | 104% (inactive)
33 | O=C1CSC2=NCCN12 | 116% (inactive) and 96.7% (inactive)
34 | COc1ccc(C(=O)CC(c2ccccc2)C(C#N)c2ccccc2)cc1 (stereo not given) | 110% (inactive)
35 | CC(C)NC(=O)N/C=C(\C#N)C(N)=O | 92.5% (inactive)
36 | CN1CNC(=O)NC1 | 112% (inactive) and 111% (inactive)
37 | CC(=O)OCC1OC(OC(C)=O)C(OC(C)=O)C(OC(C)=O)C1OC(C)=O (stereo not given) | 101% (inactive) and 112% (inactive)
38 | O=C1c2c(O)ccc(O)c2C(=O)c2c(NCCNCCO)ccc(NCCNCCO)c21 | -15.1% (active) and -78.6% (active)
39 | CCCCOC(=O)/C=C\C(=O)NC(N)=O | 93.1% (inactive)
40 | C#CCOC(=O)Nc1ccccc1 | 95.8% (inactive)
